HTR5A ag = counter-screen for OPRM1-OPRD1 agonists: human HTR5A agonism | P47898 | HTR5A agonist assay, luminescence, cell-based | activation, % at 9.3 µM | 340,000 compounds, 0.61% hits | AID 504692; in the data active = activation mostly above about 9.5%, no sharp cut-off; inactive = mostly below about 7.6%;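 also: 0% = cells with vehicle only and 100% = reference agonist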
MOR-DOR ag = OPRM1-OPRD1 heterodimerization agonism. cells, luminescence. 340,000 compounds, 0.3% hits. activation, % at 9.3 µM. AID 504326; in the data active = activation above about 18%;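 also: 0% = vehicle-treated cells and 100% = reference agonist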
Target sequence (P35372 whole entry, looked up): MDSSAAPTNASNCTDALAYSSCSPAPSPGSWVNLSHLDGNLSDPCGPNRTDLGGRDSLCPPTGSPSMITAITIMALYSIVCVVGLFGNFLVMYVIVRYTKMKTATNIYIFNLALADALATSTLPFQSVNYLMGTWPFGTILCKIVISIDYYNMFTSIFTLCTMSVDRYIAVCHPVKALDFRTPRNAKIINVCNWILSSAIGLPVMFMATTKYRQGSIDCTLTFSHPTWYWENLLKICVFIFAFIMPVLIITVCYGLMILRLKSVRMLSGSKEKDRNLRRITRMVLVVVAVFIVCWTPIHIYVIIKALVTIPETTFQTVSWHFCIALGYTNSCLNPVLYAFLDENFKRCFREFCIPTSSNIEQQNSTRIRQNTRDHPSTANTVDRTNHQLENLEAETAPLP
Target sequence (P41143 whole entry, looked up): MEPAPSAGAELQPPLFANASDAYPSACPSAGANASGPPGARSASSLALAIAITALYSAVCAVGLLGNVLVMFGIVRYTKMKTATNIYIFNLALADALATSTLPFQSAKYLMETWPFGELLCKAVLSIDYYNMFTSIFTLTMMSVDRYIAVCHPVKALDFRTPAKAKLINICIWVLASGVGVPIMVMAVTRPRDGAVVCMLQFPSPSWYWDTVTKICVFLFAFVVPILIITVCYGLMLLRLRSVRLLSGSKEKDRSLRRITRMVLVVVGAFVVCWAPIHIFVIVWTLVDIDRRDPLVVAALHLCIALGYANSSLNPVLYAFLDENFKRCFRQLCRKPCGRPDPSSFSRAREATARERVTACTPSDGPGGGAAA
HTR5A inv ag = counter-screen for OPRM1-OPRD1 inverse agonists: human HTR5A inverse agonism; AID 504634; 340,000 compounds, 0.083% hits; inhibition, % at 9.3 µM; HTR5A cell line, luminescence; in the data active = inhibition mostly above about 23%, no sharp cut-off; inactive = mostly below about 18%;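 also: 0% = cells with DMSO and 100% = no-cell wells with DMSO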
MOR-DOR inv ag = mu-delta opioid heterodimer inverse agonism. cell-based MOR-DOR heterodimer luminescence. 340,000 compounds, 0.21% hits. inhibition, % at 9.3 µM; in the data active = inhibition above about 22%, passing the limit was not always enough;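 also: 0% = cells with DMSO and 100% = wells without cells with DMSO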
HTR2A ag = agonists of mouse serotonin 5-HT2A receptor (HTR2A); CHO-K1 mHTR2A beta-arrestin complementation, luminescence; percent of 30 µM serotonin response; activation, % at 7.6 µM; 360,000 compounds, 0.66% hits; AID 624169;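 active = activation above a run cutoff, the mean activation of all tested compounds plus 3 SD, cut at about 14% in these data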;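 also: 0% = plate median of compound wells and 100% = 30 µM serotonin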
HGIII-sPLA2 inh = Blocks human group III sPLA2 activity | inhibition, % at 12.2 µM | QFRET BODIPY PC-A2 liposome hydrolysis, fluorescence | AID 743126 | 370,000 compounds, 0.56% hits | Q9NZ20;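 active = inhibition above mean plus 3 SD of compounds lying within the high and low control bounds, cut at about 19% in these data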;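 also: 0% = median of test compound wells and 100% = no enzyme DMSO wells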
sPLA2 confirm = human GIII-sPLA2 inhibition, confirmation | recombinant hGIII-sPLA2, BODIPY PC-A2 QFRET fluorescence | inhibition, % at 12.2 µM | shares compounds with HGIII-sPLA2 inh | 2,000 compounds, 34% hits;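 active = mean inhibition across triplicates above the hit cutoff set in the earlier primary screen, cut at about 19% in these data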;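 also: 0% = enzyme with DMSO and 100% = DMSO wells lacking enzyme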
BODIPY interf = 535nm fluorescence interference, HGIII-sPLA2 counter-screen; shares compounds with HGIII-sPLA2 inh; BODIPY FL product fluorescence interference, QFRET; inhibition, % at 12.2 µM; 2,000 compounds, 8.5% hits;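 active = average inhibition above the solvent-only control mean plus 3 SD, cut at about 6% in these data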;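 also: 0% = DMSO with substrate plus product and 100% = DMSO with substrate alone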
BODIPY interf DR = 535nm optical interference dose response, HGIII-sPLA2 counter-screen | shares compounds with HGIII-sPLA2 inh | BODIPY FL product fluorescence interference, cell-free | IC50, µM | 240 tested, under 10 active | AID 743455;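 active = IC50 at or below 10 µM; inactive = IC50 above 10 µM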
* marks the source's active call; other numbers are inactive results; . = no result shown. In the library only some 2.2% were active in any assay of this set; here they are far more common.

SMILES	HTR5A ag	MOR-DOR ag	HTR5A inv ag	MOR-DOR inv ag	HTR2A ag	HGIII-sPLA2 inh	sPLA2 confirm	BODIPY interf	others
COc1ccccc1CNc1ccc2c(c1)OC[C@H](CC(C)C)NS2(=O)=O	.	.	.	.	.	10	.	.
O=C1S/C(=C\C=C\c2ccco2)C(=O)N1c1ccccc1	3	3	32	-14	1	28*	2	-2
CCCNS(=O)(=O)c1ccc(CCC(=O)N2CCN(CC)CC2)cc1	3	-2	4	9	2	21*	-2	-7
CC(C)Cn1c(/C=N/Nc2nc3ccccc3[nH]2)nc2ccccc21	-9	-3	-7	18	-8	29*	39*	-8
Cc1ccccc1N(C)C(=O)Cn1nnc(-c2ccccc2F)n1	.	.	.	.	.	9	.	.
CCOC1=CC2=C(C(=O)C(Cl)=CC2=O)[C@@H]2CN(S(=O)(=O)c3ccc(C)cc3)[C@@H](c3ccccc3)[C@H]12	.	.	.	.	-1	31*	69*	11*
CC(C)NC(=O)N[C@@H]1C[C@@H]2O[C@@H](CO)CC[C@@H]2O[C@@H]1CCc1ccc(-c2ccc(F)cc2)cc1	.	.	.	.	.	-17	.	.
COC(=O)C1=C(C)N(Cc2ccccc2C(F)(F)F)C(=NCc2ccccc2C(F)(F)F)NC1c1ccc(Cl)cc1 (stereo not given)	.	.	.	.	.	-4	.	.
O=S(=O)(O)c1cc(Cl)cc(N=Nc2ccc(O)cc2O)c1O	-3	-5	12	20	0	49*	-38	-15
Cn1ccc2c(-c3ccccc3F)cc3c(c21)C1CCC3C1 (stereo not given)	.	.	.	.	-5	8	.	.
O=C(NNC(=S)Nc1ccc(F)cc1)C1CC1c1ccc(Cl)cc1 (stereo not given)	2	-3	5	14	-8	20*	35*	0	BODIPY interf DR=>122
CCOc1ccc(NC(=O)/C=C/c2ccc(OC)cc2)c([N+](=O)[O-])c1	2	-2	-14	8	1	26*	-2	-5
Cc1ccc(-c2c(C(=O)NC3CCCC3)oc(=O)c3ccccc23)cc1	.	.	.	.	.	7	.	.
Cc1cc(S(=O)(=O)N(Cc2ccccc2Cl)c2ccc3c(c2)CCC3)ccc1-n1cnnn1	-4	0	-2	0	2	20*	-13	-19
NS(=O)(=O)c1ccc(F)c(C(=O)O)c1	5	0	-15	-1	3	26*	4	-6
COc1ccc(NC(=S)NNC(=O)C2CC2c2ccc(C)cc2)cc1 (stereo not given)	4	-2	-52	14	0	21*	22*	-1
Nc1ccc(NC(=O)c2cccs2)c(Cl)c1	-3	0	-8	3	4	22*	7	2
CCOc1ccc(NC(=O)COC(=O)C23CC4CC(CC(C4)C2)C3)c([N+](=O)[O-])c1	2	4	-18	-19	3	21*	-10	-10
C=CCn1cc(/C=N/Nc2nc3ccccc3[nH]2)c2ccccc21	0	10	-34	-66	-6	2	.	.
COc1ccc(NC(=O)COC(=O)CC23CC4CC(CC(C4)C2)C3)c([N+](=O)[O-])c1	1	2	-16	-12	-2	17	.	.
COc1ccc(CNS(=O)(=O)/C=C/c2ccc(OC)cc2CNC(=O)OC(C)(C)C)cc1	.	.	.	.	.	-11	.	.
CCN1C(=O)[C@@H]2[C@@H]3CN(S(=O)(=O)c4ccc(C)cc4)[C@@H](c4ccccc4)[C@@H]3C(=O)C[C@@H]2C1=O	.	.	.	.	-1	-37	.	.
COc1ccccc1-c1cc2c(c3c1ccn3C)C1CCC2C1 (stereo not given)	.	.	.	.	7	22*	4	-3
COc1ccc2c(c1)c[n+](C)c1c3cc(OC)c(OC)cc3ccc21	.	.	.	.	2	27*	36*	-26	BODIPY interf DR=>122
CCN1C(C)=C(C)S/C1=C1\SC(=S)N(NC(C)=O)C1=O	6	-1	-18	5	2	2	.	.
SMILES	HTR5A ag	MOR-DOR ag	HTR5A inv ag	MOR-DOR inv ag	HTR2A ag	HGIII-sPLA2 inh	sPLA2 confirm	BODIPY interf	others
COc1ccc(OC)c(CN(CC(F)(F)F)S(=O)(=O)c2ccccc2Br)c1	.	.	.	.	.	-5	.	.
COc1ccccc1N1CCN(CCN2C(=O)CC3(CCCC3)CC2=O)CC1	1	3	-38	-15	-6	20*	1	-18
CC(=O)NN1C(=O)/C(=C2/Sc3ccc(Cl)cc3N2C)SC1=S	2	12	-8	-54	1	20*	16	0
COc1ccc(NC(=O)CCCNS(=O)(=O)c2ccc3[nH]c(=O)oc3c2)cc1OC	.	.	.	.	.	6	.	.
C#CCNC(=O)C[C@H]1C(=O)N(Cc2ccc(OC)cc2)C2=CCCC[C@@]21C(=O)OCC	.	.	.	.	.	-3	.	.
COc1cccc(CN(c2ccc3c(c2)CCC3)S(=O)(=O)c2ccc(-n3cnnn3)c(OC)c2)c1	3	-2	5	14	6	-13	.	.
COc1cccc(-c2cc3c(c4c2ccn4C)C2CCC3C2)c1 (stereo not given)	.	.	.	.	0	19*	-5	2
Cc1cc(C)c(NC(=O)/C=C\C(=O)O)c([N+](=O)[O-])c1	-9	0	0	-3	3	0	.	.
COc1ccc(-c2n[nH]c(=S)nc2-c2ccc(OC)cc2)cc1	-2	-3	6	13	-1	19*	26*	5
Cc1ccc(C2CC2C(=O)NNC(=S)Nc2cccc(Cl)c2)cc1 (stereo not given)	2	-2	-5	10	-6	23*	-9	10.0*
COc1ccc(-c2cc3c(c4c2ccn4C)C2CCC3C2)cc1 (stereo not given)	.	.	.	.	-1	16	.	.
CCOC(=O)CC[C@@]1(C(=O)OCC)C[C@@H](CC(=O)NCC23CC4CC(CC(C4)C2)C3)C(=O)N2CCCC=C21	.	.	.	.	.	-6	.	.
Cc1ccc(C2CC2C(=O)NNC(=S)Nc2cccc(C)c2)cc1 (stereo not given)	-1	0	-13	-2	-2	19	.	.
COC(=O)[C@@H](C)NC(=O)C(Cc1ccc2c(c1)OCO2)NC(C)=O (stereo not given in full)	.	.	.	.	.	2	.	.
O=C(Nc1nc2ncccn2c1-c1ccc(C(F)(F)F)cc1)c1ccc(F)cc1	.	.	.	.	.	1	.	.
Cc1ccc(C)c(NC(=O)CN2C(=O)CCSc3ccccc32)c1	.	.	.	.	.	8	.	.
Cc1ccc(NC(=O)/C=C\C(=O)O)c([N+](=O)[O-])c1	-1	-2	4	13	2	21*	1	-6

Screening data as filed in PubChem.
